# Laboratory results as given in PubChem BioAssay (NCATS).
# Records with an inconclusive call do not appear. Where a call stands in place of a potency, no number is given. Active and inactive are the calls of the source. The call rests on the fitted dose curve; in most records, active means well fitted curve in the direction sought with a large enough effect; inconclusive means small, poorly fitted or top-dose-only effect, or another doubt; inactive means no such curve, though single readings can be large; an effect the other way counts as inactive or inconclusive.
# What was measured:
# [1] = target: Nicotinamide N-methyltransferase (Homo sapiens) (UniProt P40261); assay: Confirmatory Screen for Target Class Profiling of Small Molecule Inhibitors of Methyltransferases (AID 1745852); conditions: MTase-Glo luminescence, SAH detection, recombinant enzyme; measured here: NNMT max response; stronger effect = lower value
# [2] = target: Phenylethanolamine N-methyltransferase (Homo sapiens) (UniProt P11086); assay: as above; conditions: MTase-Glo luminescence, SAH detection, recombinant enzyme; measured here: PNMT max response; stronger effect = lower value
# [3] = target: Metallo-beta-lactamase type 2 (Klebsiella pneumoniae) (UniProt C7C422); assay: qHTS to identify inhibitors of the New Delhi Metallo-beta-lactamase (NDM): assay validation screen against the NCATS LOPAC Collection (AID 1794843); conditions: NDM-1 enzyme, nitrocefin hydrolysis, absorbance 485 nm; series mostly up to 38.4 µM;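 further: nitrocefin turnover by NDM-1 measured as 485 nm absorbance at plateau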
# Outline: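 NDM-1 at 2 nM final in 50 mM HEPES pH 7.0 with 1 uM ZnSO4 and 0.01% Tween20 was preincubated with library compounds in DMSO. Nitrocefin (50 uM stock) was then added, and absorbance at 485 nm was read at the kinetic plateau.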
# [4] = Viability counterscreen for antagonist of constitutive androstane receptor (CAR) against the NCATS DSHEA and TCM libraries (AID 1794837); conditions: CAR reporter cell line viability counterscreen, qHTS; series mostly up to 40 µM;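 further: compound exposure lasted 24 h before viability reading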
# Outline: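 Cell viability, CellTiter-Fluor, Ex/Em 405/540 nm, 1 h at 37C. HepG2-CYP2B6-hCAR, 2,500 cells/well; cpds + CITCO 48 uM final (antagonist mode), 24 h, 37C/5% CO2.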
# [5] = Viability counterscreen for agonist of constitutive androstane receptor (CAR) against the NCATS DSHEA and TCM libraries (AID 1794838); conditions: HepG2 cell viability counterscreen, CAR agonist assay, co-treated with 0.75 µM CAR antagonist; series mostly up to 40 µM
# Outline: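 Viability by CellTiter-Fluor fluorescence, 405/540 nm, after 1 h at 37C. HepG2-CYP2B6-hCAR cells were exposed 24 h to test substances in presence of 0.75 uM PK11195 (final).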
# [6] = target: Nuclear receptor subfamily 1 group I member 3 (Homo sapiens) (UniProt Q14994); assay: Primary qHTS for agonist of constitutive androstane receptor (CAR) against the NCATS DSHEA and TCM libraries (AID 1794839); conditions: CAR agonist reporter cells, qHTS luminescence, CAR antagonist co-added at 0.75 µM; series mostly up to 40 µM;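 further: HepG2 cells expressing human CAR with a CYP2B6 reporter plus PK11195 antagonist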
# Outline: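 Luminescence from ONE-Glo luciferase was the agonist read-out in HepG2-CYP2B6-hCAR cells exposed 24 h to test substances. Wells also held the CAR antagonist PK11195 at 0.75 µM final. Viability was by CellTiter-Fluor fluorescence.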
# [7] = HepG2 viability counterscreen (readout 2: ATP content) against the NCATS DSHEA and TCM libraries (AID 1794840); conditions: ATP content luminescence; series mostly up to 27.3 µM
# Outline: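 1,000 HepG2 cells/well, 4 h attach; compounds ~24 h, 37C/5% CO2. Readout 1: GF-AFC 25 uM final, 30 min, fluorescence 380/510 nm. Readout 2: CellTiter-Glo, 30 min RT, luminescence.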
# [8] = HepG2 viability counterscreen (readout 1: protease activity) against the NCATS DSHEA and TCM libraries (AID 1794841); conditions: qHTS concentration series; series mostly up to 27.3 µM;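 further: cells exposed to compounds for about 24 h before the protease read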
# From the text: Assay Development and Screening Technology Laboratory (ADST)
# National Center for Advancing Translational Sciences (NCATS), Rockville, MD
# National Institute of Health (NIH), Bethesda, Maryland
# Dietary Supplements and Natural Products have minor oversight of their safety and efficacy. We assembled a collection of Dietary Supplements and Natural Products (DSNP) as well as Traditional Chinese Medicinal (TCM) Plant extracts, which were screened against an in vitro panel of assays, including a liver cytochrome p450 enzyme panel, CAR/PXR signaling pathways, and P-gp transporter assays, to assess their activity. This pipeline facilitated the interrogation of Natural Product-Drug Interaction (NaPDI) through prominent metabolizing pathways. […] Overall, we highlight four significant bioactivity profiles (measured by p-values) as examples of this prediction. […]
# 7; Read 1; Fluorescence; EnVision plate reader excitation 380 nm, emission 510 nm. […]
# 11; Read 2; Luminescence; ViewLux plate reader. […]
# 7. After incubation, plates were read for fluorescence intensity (Ex/Em = 380 nm/510 nm) on an EnVision detector (PerkinElmer, Shelton, Connecticut).
# 8. Once the detection for fluorescence was completed, plates were dispensed with 3 uL of CellTiter-Glo (Promega, Madison, WI). […]
# 11. Plates were then read for luminescence intensity on a ViewLux detector. […]
# Sequence of Phenylethanolamine N-methyltransferase (Homo sapiens) (P11086 whole entry, looked up): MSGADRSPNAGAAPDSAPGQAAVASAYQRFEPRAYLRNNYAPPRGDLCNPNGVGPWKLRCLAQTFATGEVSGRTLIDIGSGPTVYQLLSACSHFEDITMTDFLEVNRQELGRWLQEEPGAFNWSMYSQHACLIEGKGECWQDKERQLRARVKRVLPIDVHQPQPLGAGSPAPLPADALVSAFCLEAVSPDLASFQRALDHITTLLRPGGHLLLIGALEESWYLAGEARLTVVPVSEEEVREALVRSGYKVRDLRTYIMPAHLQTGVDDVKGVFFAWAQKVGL
# Sequence of Metallo-beta-lactamase type 2 (Klebsiella pneumoniae) (C7C422 whole entry, looked up): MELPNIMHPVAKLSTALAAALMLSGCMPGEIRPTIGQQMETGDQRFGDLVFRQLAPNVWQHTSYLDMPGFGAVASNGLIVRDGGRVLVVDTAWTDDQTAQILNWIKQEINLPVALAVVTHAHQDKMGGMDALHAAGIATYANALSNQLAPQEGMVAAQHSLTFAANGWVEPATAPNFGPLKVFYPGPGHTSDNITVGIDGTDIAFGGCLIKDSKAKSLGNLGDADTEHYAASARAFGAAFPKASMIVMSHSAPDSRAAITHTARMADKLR
# Sequence of Nicotinamide N-methyltransferase (Homo sapiens) (P40261 whole entry, looked up): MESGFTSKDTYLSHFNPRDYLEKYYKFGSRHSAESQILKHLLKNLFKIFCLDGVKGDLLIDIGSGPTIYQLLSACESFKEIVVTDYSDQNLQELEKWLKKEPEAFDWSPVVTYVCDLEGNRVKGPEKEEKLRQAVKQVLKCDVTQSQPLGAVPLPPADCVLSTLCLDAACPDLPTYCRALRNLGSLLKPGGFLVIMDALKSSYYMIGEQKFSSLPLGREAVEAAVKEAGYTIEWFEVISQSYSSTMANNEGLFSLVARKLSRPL
# Sequence of Nuclear receptor subfamily 1 group I member 3 (Homo sapiens) (Q14994 whole entry, looked up): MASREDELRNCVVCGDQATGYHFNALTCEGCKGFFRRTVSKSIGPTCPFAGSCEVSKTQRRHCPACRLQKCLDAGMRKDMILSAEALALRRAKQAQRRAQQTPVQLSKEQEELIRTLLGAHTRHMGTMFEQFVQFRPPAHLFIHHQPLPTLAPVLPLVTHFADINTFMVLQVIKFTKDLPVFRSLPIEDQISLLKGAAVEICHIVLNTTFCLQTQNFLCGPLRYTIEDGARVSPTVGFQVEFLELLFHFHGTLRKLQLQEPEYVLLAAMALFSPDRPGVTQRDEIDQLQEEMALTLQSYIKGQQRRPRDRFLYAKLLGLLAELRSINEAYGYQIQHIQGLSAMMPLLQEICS
smiles,measurement,setting,value
Clc1nccc2c1ccc1ccccc12,activity,[1],-11.8%
same,activity,[2],-6.62%
same,Potency,[3],inactive
C=CCN1CCc2c(cc(O)c(O)c2Cl)C(c2ccccc2)C1 (centres undefined),activity,[1],-9.01%
same,activity,[2],8.41%
same,Potency,[3],inactive
NCC(O)C1CCCCCCC1 (centres undefined),activity,[1],-12%
same,activity,[2],-45.1%
Nc1ccc2c3c(cccc13)C(=O)NC2=O,activity,[1],-4.84%
same,activity,[2],2.54%
same,Potency,[3],inactive
O=C(O)Cc1ccc(O)c(O)c1,activity,[1],0.212%
same,activity,[2],4.32%
C=CCN1CCc2c(cc(O)c(O)c2Br)[C@@H](c2ccccc2)C1,activity,[1],-9.94%
same,activity,[2],-1.34%
same,Potency,[3],inactive
CNCCc1cnc(CCC(c2ccccc2)c2ccccc2)[nH]1,activity,[1],-32.7%
same,activity,[2],-3.25%
NS(=O)(=O)c1cccc2c1c([N+](=O)[O-])cc1nc(O)c(O)nc12,activity,[1],-6.69%
same,activity,[2],1.61%
same,Potency,[3],inactive
O=C(O)/C=C/c1ccc(O)c(O)c1,activity,[1],-14.8%
same,activity,[2],-0.851%
same,outcome,[4],inactive
same,outcome,[5],inactive
same,outcome,[6],inactive
same,outcome,[7],inactive
CN1Cc2sccc2C(c2ccc(O)c(O)c2)C1 (centres undefined),activity,[1],-9.55%
same,activity,[2],2.33%
same,Potency,[3],inactive
O=c1[nH]ccc2c(O)cccc12,activity,[1],-0.246%
same,activity,[2],1.15%
same,Potency,[3],inactive
C=C1C[C@@]23CC[C@H]4[C@@](C)(CCC[C@@]4(C)C(=O)OC4OC(CO)C(O)C(O)C4O)[C@@H]2CC[C@]1(OC1OC(CO)C(O)C(O)C1OC1OC(CO)C(O)C(O)C1O)C3 (some centres undefined),outcome,[4],inactive
same,outcome,[5],inactive
same,outcome,[6],inactive
same,outcome,[7],inactive
same,outcome,[8],inactive
COc1cc(C(O)C(=O)O)ccc1O (centres undefined),Potency,[3],inactive
C=C(C)C1CC=C(C(=O)O)CC1 (centres undefined),Potency,[3],inactive
C/C(=C\c1ccc(C(=O)O)cc1)c1ccc2c(c1)C(C)(C)CCC2(C)C,Potency,[3],inactive
CC(C)Cn1c(=O)n(C)c(=O)c2[nH]cnc21,Potency,[3],inactive
N=C(N)c1ccccc1,Potency,[3],inactive
Nc1ccc(CCNc2ncnc3c2ncn3C2OC(CO)C(O)C2O)cc1 (centres undefined),Potency,[3],inactive
COc1ccc(-c2cc3ncc(C)n3c(Nc3ncccc3C(N)=O)n2)cc1OC,Potency,[3],inactive
COCc1nc2c([nH]1)c(=O)n(C)c(=O)n2CC(C)C,Potency,[3],inactive
CCCCCCN(CCCCCC)C(=O)Cc1c(-c2ccc(F)cc2)[nH]c2ccccc12,Potency,[3],inactive
C#CCn1c(=O)c2c(ncn2C)n(C)c1=O,Potency,[3],inactive
O=C1Nc2ccc(I)cc2/C1=C/c1cc(Br)c(O)c(Br)c1,Potency,[3],inactive
Cn1c(=O)[nH]c2ncn(C)c2c1=O,Potency,[3],inactive
Cc1nc(N=Nc2ccc(C(=O)O)cc2)c(COP(=O)(O)O)c(C=O)c1O,Potency,[3],inactive
COc1ccc(C(=O)NCc2cccnc2)cc1C(=O)NCc1cccnc1,Potency,[3],inactive
C=C1C(=O)O[C@@H]2[C@H]3O[C@]3(C)CCC=C(C)CC[C@@H]12,Potency,[3],inactive
COc1ccc2c(c1)c(CC(=O)O)c(C)n2C(=O)c1ccccc1,Potency,[3],inactive
C=CC[C@H](N)C(=O)O,Potency,[3],inactive
CC(C)(CO)Cc1cc(C(C)(C)C)c(O)c(C(C)(C)C)c1,Potency,[3],inactive
NCCC1CCCC(CCN)N1 (centres undefined),Potency,[3],inactive
O=c1oc(Cl)c(Cl)c2ccccc12,Potency,[3],inactive
NC[C@@H]1O[C@H](c2ccccc2)Cc2c1ccc(O)c2O,Potency,[3],inactive
CNC(=O)c1cc2c(cn1)[nH]c1ccccc12,Potency,[3],inactive
NC1(C(=O)O)CCc2cc(C(=O)O)ccc21 (centres undefined),Potency,[3],inactive
Oc1cc2c(cc1O)C(c1ccccc1)CNCC2 (centres undefined),Potency,[3],inactive
CC1CCN(CC[C@H]2CCCN2S(=O)(=O)c2cccc(O)c2)CC1,Potency,[3],inactive
c1ccc(C(NCc2cccnc2)(c2ccccc2)c2ccccc2)cc1,Potency,[3],inactive
NC(=O)c1cc[n+](CC2=C(C(=O)O)N3C(=O)[C@@H](NC(=O)[C@@H](c4ccccc4)S(=O)(=O)[O-])[C@H]3SC2)cc1,Potency,[3],inactive
NC(=O)CNCCC(c1ccccc1)c1ccccc1,Potency,[3],inactive
COc1ccc(CCN(C)CCc2ccc(OC)c(OC)c2)cc1OC,Potency,[3],inactive
COC1(C2=NCCN2)COc2ccccc2O1 (centres undefined),Potency,[3],inactive
Cn1c(=O)c2c(nc(/C=C/c3cccc(Cl)c3)n2C)n(C)c1=O,Potency,[3],inactive
C=CCn1c(=O)c2c(nc(-c3ccc(S(=O)(=O)O)cc3)n2C)n(C)c1=O,Potency,[3],inactive
NC(N)=[N+]1CCc2ccccc2C1,Potency,[3],inactive
COc1cc(N)c(Cl)cc1C(=O)OCCN1CCCCC1,Potency,[3],inactive
OCC1NCC(O)C(O)C1O (centres undefined),Potency,[3],inactive
[Li+],Potency,[3],inactive
